# Source: PubChem BioAssay (NCATS)
# Results filed as inconclusive are left out. Calls of active or inactive are those of the source. Calls follow the shape of the dose curve; as a rule, active = well fitted inhibition curve with a large enough effect; inconclusive = small, poorly fitted or top-dose-only effect; inactive = no such curve, though single readings can be large or run the other way.
# Experiment: Primary qHTS for small molecule stabilizers of the endoplasmic reticulum resident proteome: Secreted ER Calcium Modulated Protein (SERCaMP) assay (AID 1508630)
# Details: SH-SY5Y GLuc-SERCaMP (Gaussia luciferase released on ER calcium loss) secretion, thapsigargin, luminescence; series mostly up to 38.4 µM; activity change, negative = inhibition: at the top concentration
# Text: Assay Provider: Brandon K. Harvey Ph.D.
# National Institute on Drug Abuse, National Institutes of Health, Baltimore, MD
# Endoplasmic reticulum (ER) dysregulation is associated with human pathologies including neurodegenerative, cardiovascular, muscular, and diabetic conditions. Maintenance of ER calcium is critical for functions of the ER and its depletion can lead to loss of ER resident proteins, in a process termed exodosis. Therapeutic compounds capable of attenuating the redistribution of ER proteins under pathological conditions may slow or stop disease progression. To identify such compounds, we performed a quantitative high-throughput screen (qHTS) using the SERCaMP assay, which monitors secretion of ER resident proteins triggered by calcium depletion.
# SERCaMP was initially developed as a reporter of ER calcium homeostasis using a Gaussia luciferase with a modified signal peptide and carboxy-terminus (GLuc-SERCaMP), modifications that confer secretion of the reporter in response to ER calcium depletion (Henderson et al., 2014). The assay was used to screen 9,501 compounds, including a collection of drugs approved by the FDA (US), EMA (EU), NHI (Japan), and HC (Canada) regulatory agencies (Huang et al., 2011). Since the SERCaMP reporter reflects the exodosis phenomenon (Trychta et al., 2018a), compounds identified in the screen have the potential to prevent exodosis by different mechanisms such as stabilizing ER calcium or augmenting ERS retrieval.
# 1. Henderson, M.J., Wires, E.S., Trychta, K.A., Richie, C.T., and Harvey, B.K. (2014). SERCaMP: a carboxy-terminal protein modification that enables monitoring of ER calcium homeostasis. Mol Biol Cell 25, 2828-2839.
# 2. Huang, R., Southall, N., Wang, Y., Yasgar, A., Shinn, P., Jadhav, A., Nguyen, D.T., and Austin, C.P. (2011). The NCGC pharmaceutical collection: a comprehensive resource of clinically approved drugs enabling repurposing and chemical genomics. Sci Transl Med 3, 80ps16.
# 3. Trychta, K.A., Back, S., Henderson, M.J., and Harvey, B.K. (2018a). KDEL Receptors Are Differentially Regulated to Maintain the ER Proteome under Calcium Deficiency. Cell Rep 25, 1829-1840 e1826.
# SEQUENCE No. (1, 2, 3, etc.); […] (e.g., Cells, Incubation, Reagent, etc.); VALUE and DESCRIPTION.
# 1; Reagent; 5 uL; 1000 SH-SY5Y cells per wells
# 3; Compound; 23 nL; Control inhibitor / compound library
# 5; Reagent; 100 nM; Thapsigargin
# 7; Reagent; 1 uL; 0.5x coelenterazine
# 8; Detection; Luminescence; ViewLux imaging system
# NOTES (numbers refer to sequence above)
# 1; SH-SY5Y human neuroblastoma cells stably expressing GLuc-SERCaMP (SH-SY5Y-GLuc-ASARTDL) cells were seeded in 1,536 well white tissue culture treated plates (Corning, Cat# 7464) in DMEM-high glucose-sodium pyruvate (ThermoFisher Scientific, Cat #10569) supplemented with 10% bovine growth serum (Hyclone), 10 U/ml penicillin (Gibco), 10 ug/ml streptomycin (Gibco), and 20 mM HEPES.
# 2; Assay plates were incubated for 5 hour at 37C in a humidified incubator containing 5% CO2.
# 3; qHTS libraries (23 nl, final concentrations of 1.53 uM, 7.67 uM, 38.3 uM) or controls (neutral control: DMSO, positive control: dantrolene) were added using a Kalypsis pin-tool Robotic System equipped with 1536 pinheads.
# 4; Cells were then incubated for 16 hours at 37C, 5% CO2.
# 5; Thapsigargin was added at 100 nM to deplete ER calcium stores.
# 6; Cells were incubated for 4 hour (37 °C, 5% CO2)
# 7; Gaussia luciferase in the medium was measured by adding 1 ul of 0.5x coelenterazine (final concentration 0.07x) prepared in Gaussia Luciferase Glow Assay Buffer (Pierce), without addition of the Cell Lysis Buffer Reagent.
# 8; Luminescence was measured using a ViewLux […] CCD imaging system (Perkin Elmer) equipped with clear filters. […] The same controls were also used for the calculation of the Z' factor, a measure of assay quality control, as previously described (Zhang et al., 1999). […]
# % is scaled to controls: 0 for no effect and ±100 for the full control effect.
Structure (SMILES),"activity change, negative = inhibition",Potency
Cc1ccc(-c2ncn(-c3ccc(Nc4nccc(-c5cccc(N6CCOCC6)c5)n4)cc3)n2)cn1,137% (inactive),–
CNC(=O)c1ccc(-c2cnc3ncc(Cc4ccc5ncccc5c4)n3n2)cc1F,56.4% (inactive),–
O=C(O)c1ccc2cc(-c3ccc(O)c(C45CC6CC(CC(C6)C4)C5)c3)ccc2c1,97.4% (inactive),–
Cc1c(NC(=O)OC[C@@H]2COCCN2)cn2ncnc(Nc3ccc4c(cnn4Cc4cccc(F)c4)c3)c12,119% (inactive),–
CCS(=O)(=O)c1cccc(-c2cc(C(=O)NC3CCN(C)CC3)c(C)c3[nH]c4ncc(C)cc4c23)c1,85.4% (inactive),–
CC[C@@H]1C(=O)N(C)c2cnc(Nc3ccc(C(=O)NC4CCC(N5CCN(CC6CC6)CC5)CC4)cc3OC)nc2N1C(C)C (stereo not given in full),0% (inactive),–
OCCCNc1cc(-c2ccnc(Nc3cccc(Cl)c3)n2)ccn1,11.6% (inactive),–
O=C(O)Cn1nnc(-c2cc(N3CCC(Oc4cc(F)ccc4Br)CC3)no2)n1,0% (inactive),–
COc1ccc(-n2nc(C(N)=O)c3c2C(=O)N(c2ccc(N4CCCCC4=O)cc2)CC3)cc1,44.6% (inactive),–
O=C(Cc1ccc(-c2ccc(OCCN3CCOCC3)cc2)cn1)NCc1ccccc1,98.7% (inactive),–
CC(O)C1C(=O)N2C(C(=O)O)=C(SC3CNC(C(=O)N(C)C)C3)C(C)C12 (stereo not given),111% (inactive),–
CC(NCc1ccc2c(c1)nc(NC(=O)c1ccc(-c3cn[nH]c3)s1)n2CC(C)(C)O)C(C)(C)C (stereo not given),228% (inactive),–
CC(C)C[C@H](NC(=O)CNC(=O)c1cc(Cl)ccc1Cl)B(O)O,225% (inactive),–
COc1ccc(F)c(F)c1C(=O)c1cnc(NC2CCN(S(C)(=O)=O)CC2)nc1N,0% (inactive),–
Cc1ccc(C(=O)Nc2ccc(CN3CCN(C)CC3)c(C(F)(F)F)c2)cc1C#Cc1cnc2cccnn12,292% (inactive),–
COc1ccc(CC2c3cc(OC)c(OC)cc3CC[N+]2(C)CCC(=O)OCCCCCOC(=O)CC[N+]2(C)CCc3cc(OC)c(OC)cc3C2Cc2ccc(OC)c(OC)c2)cc1OC (stereo not given),101% [at 7.35 µM] (inactive),–
Cn1c2cc(S(C)=O)sc2c2cnn(Cc3cccc(N)c3)c(=O)c21 (stereo not given),10.4% (inactive),–
NCC(=O)Nc1ccc(-n2nc(C(F)(F)F)cc2-c2ccc3c(ccc4ccccc43)c2)cc1,0% (inactive),–
COC(=O)c1ccc2c(C(=Nc3ccc(N(C)C(=O)CN4CCN(C)CC4)cc3)c3ccccc3)c(O)[nH]c2c1,2.61% (inactive),–
CC1(C)CCC(c2ccc(Cl)cc2)=C(CN2CCN(c3ccc(C(=O)NS(=O)(=O)c4ccc(N[C@H](CCN5CCOCC5)CSc5ccccc5)c(S(=O)(=O)C(F)(F)F)c4)cc3)CC2)C1,331% (inactive),–

Structure (SMILES),"activity change, negative = inhibition",Potency
Cc1cc(C(=O)N2CCN(c3cccc(Cl)c3)CC2)n(-c2ccccc2)n1,40.4% (inactive),–
C[C@@H]1COC(Nc2ccc3ncnc(Nc4ccc(OCc5nccs5)c(Cl)c4)c3c2)=N1,0% (inactive),–
NC(=O)Nc1cc(-c2cccc(F)c2)sc1C(=O)N[C@H]1CCCNC1,217% (inactive),–
CC=C1NC(=O)[C@H]2CSSCCC=C[C@H](CC(=O)N[C@H](C(C)C)C(=O)N2)OC(=O)[C@H](C(C)C)NC1=O,38.7% (inactive),–
CC(C)[C@H](C(=O)Nc1ccc(C(=O)NO)cc1)c1ccccc1,258% (inactive),–
O=c1[nH]c(=O)n(C2CCCO2)cc1F (stereo not given),-23.5% [at 76.3 µM] (inactive),–
COc1cccc(-c2ccc(NC(=O)C3=C(C(=O)O)CCC3)c(F)c2)c1,0% (inactive),–
O=C(C=Cc1cccnc1)NCCCCC1CCN(C(=O)c2ccccc2)CC1,-60.9% (inactive),–
COc1cc2c(Oc3ccc4[nH]c(C)cc4c3F)ncnc2cc1OCCCN1CCCC1,383% (inactive),–
CCNC(=O)Nc1ccc2ncc(Nc3ccc(C)cc3)nc2n1,80.3% (inactive),–
COc1ccc2c(OCc3nnc4ccc(-c5ccccc5)nn34)ccnc2c1,15.9% (inactive),–
COc1cc(-c2nn(C3CCC(N4CCN(C(C)=O)CC4)CC3)c3ncnc(N)c23)ccc1NC(=O)c1cc2ccccc2n1C (stereo not given),0% (inactive),–
CS(=O)(=O)N1CCN(Cc2cc3nc(-c4cccc5[nH]ncc45)nc(N4CCOCC4)c3s2)CC1,0% (inactive),–
CC(C)(C)c1cc(NC(=O)Nc2ccc(-c3cn4c(n3)sc3cc(OCCN5CCOCC5)ccc34)cc2)no1,0% (inactive),–
CC(=O)OCCN1C(=O)c2c(C)nc3ccc(S(=O)(=O)N4CCOCC4)cc3c2C1=O,–,inactive
O=C(Nc1cn[nH]c1-c1nc2ccc(CN3CCOCC3)cc2[nH]1)NC1CC1,0% (inactive),–
CC(C)CC(=O)Nc1n[nH]c2c1CN(C(=O)C1CCN(C)CC1)C2(C)C,86.3% (inactive),–
CC(C)c1nn(-c2c(Cl)cccc2Cl)c2nc(Cc3ccc(OCCO)cc3)[nH]c(=O)c12,244% (inactive),–
CNC(=O)CN1CCC(Oc2cc3c(Nc4cccc(Cl)c4F)ncnc3cc2OC)CC1,0% (inactive),–
CCn1nnc2c(N3CCOCC3)nc(-c3ccc(NC(=O)Nc4ccc(C(=O)N5CCN(C)CC5)cc4)cc3)nc21,0% (inactive),–
